Data as given in PubChem BioAssay (EPA / NIEHS).
Records with an inconclusive call do not appear. Active and inactive are the calls of the source. How the source made its calls, unless noted: active means hit-call score of the fitted dose curve at least 0.9, where 1 is the maximum; inconclusive means response in the unintended direction; inactive means score below 0.9.

Key:
TIMP1, TIMP1 (gene 7076) = test: LTEA_HepaRG_TIMP1: Life Technologies and Expression Analysis (LTEA) Assay for TIMP1 using HepaRG (AID 2283534; active means hit-call score of the fitted dose curve at least 0.9, where 1 is the maximum; inactive means score below 0.9); settings: mRNA level, 48 h; actives raise or lower the signal
In short: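 Readout is TIMP1 mRNA level measured by qRT-PCR and normalized to three housekeeping genes. Human HepaRG cells were treated for 48 h in duplicate at eight concentrations up to 100 uM (0.5% DMSO); gain or loss fitted against DMSO.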

[1] = read-out: Tumor necrosis factor receptor 1 (TNFRSF1A), TNFRSF1A (gene 7132); test: LTEA_HepaRG_TNFRSF1A: Life Technologies and Expression Analysis (LTEA) Assay for Tumor necrosis factor receptor 1 (TNFRSF1A) using HepaRG (AID 2283535; active means hit-call score of the fitted dose curve at least 0.9, where 1 is the maximum; inactive means score below 0.9); settings: mRNA level, 48 h; actives raise or lower the signal
In short: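 Read-out is TNFRSF1A transcript level by TaqMan qRT-PCR, normalized to three housekeeping genes, scored as gain or loss of signal versus 0.5% DMSO. Human HepaRG cells received test chemicals for 48 h at up to 100 uM (half-log series).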

[2] = read-out: Thyroid Hormone Responsive (THRSP), THRSP (gene 7069); test: LTEA_HepaRG_THRSP: Life Technologies and Expression Analysis (LTEA) Assay for Thyroid Hormone Responsive (THRSP) using HepaRG (AID 2283536; active means hit-call score of the fitted dose curve at least 0.9, where 1 is the maximum; inactive means score below 0.9); settings: mRNA level, 48 h; actives raise or lower the signal
In short: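 qRT-PCR read-out (Fluidigm TaqMan), housekeeping-normalized (ACTB/GAPDH/POLR2A). HepaRG, 48 h chemical exposure, 8-pt half-log series from 100 uM in 0.5% DMSO, duplicates. Bidirectional curve fit vs 0.5% DMSO baseline.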

[3] = read-out: Cellular tumor antigen p53 (Homo sapiens) (UniProt P04637); test: LTEA_HepaRG_TP53: Life Technologies and Expression Analysis (LTEA) Assay for Tumor Protein P53 (TP53) using HepaRG (AID 2283537; active means hit-call score of the fitted dose curve at least 0.9, where 1 is the maximum; inactive means score below 0.9); settings: mRNA level, 48 h; actives raise or lower the signal
In short: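 Differentiated HepaRG cells in serum-free induction medium exposed 48 h in duplicate to 8 half-log concentrations, top 100 uM, 0.5% DMSO. TP53 mRNA by TaqMan qRT-PCR (Fluidigm), normalized to ACTB, GAPDH, POLR2A; fitted bidirectionally versus DMSO.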

[4] = read-out: UDP glucuronosyltransferase (UGT1A6), UGT1A6 (gene 54578); test: LTEA_HepaRG_UGT1A6: Life Technologies and Expression Analysis (LTEA) Assay for UDP glucuronosyltransferase (UGT1A6) using HepaRG (AID 2283539; active means hit-call score of the fitted dose curve at least 0.9, where 1 is the maximum; inactive means score below 0.9); settings: mRNA level, 48 h; actives raise or lower the signal
In short: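 HepaRG, 48 h post-plating switch to serum-free induction medium; chemical 48 h, 100 uM top, half-log x8, duplicate, 0.5% DMSO. Phenobarbital 1mM induction control. UGT1A6 mRNA by TaqMan qRT-PCR; gain/loss fit vs DMSO.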

[5] = read-out: X-box binding protein 1 (XBP1), XBP1 (gene 7494); test: LTEA_HepaRG_XBP1: Life Technologies and Expression Analysis (LTEA) Assay for X-box binding protein 1 (XBP1) using HepaRG (AID 2283540; active means hit-call score of the fitted dose curve at least 0.9, where 1 is the maximum; inactive means score below 0.9); settings: mRNA level, 48 h; actives raise or lower the signal
In short: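 Transcript levels of XBP1, measured by qRT-PCR and normalised to three housekeeping genes, were fitted bidirectionally relative to 0.5% DMSO controls. Human HepaRG cells received eight-point half-log dilutions from 100 uM for 48 h.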

[6] = LTEA_HepaRG_LDH_cytotoxicity: Cytotoxicity Assessment in the Life Technologies and Expression Analysis (LTEA) Assay (AID 2283563)
In short: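 Cells were thawed and plated for 48 h. Medium was then replaced with serum-free induction medium. Chemicals (8 half-log points, maximum 100 uM, 0.5% DMSO) were added in duplicate for 48 h, after which spent medium was assayed for LDH.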

[7] = TOX21_p53_BLA_p2_viability: Viability Assessment in the Tox21 HCT-116 p53 Agonism Beta-lactamase Assay, Phase 2 (AID 2283591);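 further: compound exposure lasted 16 h at 37 °C; actives lower the ATP signal meaning cytotoxicity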
In short: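 HCT116 p53-bla cells, 4000/well, dosed after 5 h plating (217-fold dilution of DMSO stocks) and incubated 16 h at 37C. Viability taken as cellular ATP by CellTiter-Glo luminescence after 30 min RT; signal loss marks cytotoxicity.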

[8] = target: Cellular tumor antigen p53 (Homo sapiens) (UniProt P04637); test: TOX21_p53_BLA_p2_ratio: Tox21 HCT-116 p53 Agonism Beta-lactamase Assay, Ratio, Phase 2 (AID 2283592)
Sequence of Cellular tumor antigen p53 (Homo sapiens) (P04637 whole entry, looked up): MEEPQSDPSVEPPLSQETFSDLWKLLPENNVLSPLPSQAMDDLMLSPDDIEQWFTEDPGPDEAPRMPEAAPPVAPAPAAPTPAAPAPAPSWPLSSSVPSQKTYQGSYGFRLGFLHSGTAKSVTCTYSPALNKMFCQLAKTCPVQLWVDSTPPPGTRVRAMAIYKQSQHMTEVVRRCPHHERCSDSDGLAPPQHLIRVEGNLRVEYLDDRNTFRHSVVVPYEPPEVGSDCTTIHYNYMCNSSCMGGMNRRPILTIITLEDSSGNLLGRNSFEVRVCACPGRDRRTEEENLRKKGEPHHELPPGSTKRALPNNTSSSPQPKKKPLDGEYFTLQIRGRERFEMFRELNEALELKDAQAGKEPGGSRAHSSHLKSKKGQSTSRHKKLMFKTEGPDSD
In short: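 Plated HCT116 p53-bla cells (4000/well) received compound after 5 h, then 16 h at 37C/5% CO2. CCF4-AM added, 2 h RT. Ratio of 460 to 530 nm emission taken as the p53 reporter signal.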

[9] = target: Cellular tumor antigen p53 (Homo sapiens) (UniProt P04637); test: TOX21_p53_BLA_p3_ratio: Tox21 HCT-116 p53 Agonism Beta-lactamase Assay, Ratio, Phase 3 (AID 2283596)
In short: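 Cells were seeded at 4000/well, rested 5 h at 37C, then dosed with DMSO compound solutions (217-fold dilution) for 16 h. CCF4-AM substrate was loaded for 2 h at room temperature, and the 460/530 nm emission ratio was fitted for gain of signal versus DMSO.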

[10] = TOX21_p53_BLA_p4_viability: Viability Assessment in the Tox21 HCT-116 p53 Agonism Beta-lactamase Assay, Phase 4 (AID 2283597);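 further: hits lower the luminescence signal meaning cytotoxicity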
In short: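 Readout: ATP luminescence (CellTiter-Glo), measured 30 min after reagent addition at RT. The reagent followed a 2 h CCF4-AM incubation, and the cells had been exposed to compound for 16 h at 37C.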

[11] = target: Cellular tumor antigen p53 (Homo sapiens) (UniProt P04637); test: TOX21_p53_BLA_p5_ratio: Tox21 HCT-116 p53 Agonism Beta-lactamase Assay, Ratio, Phase 5 (AID 2283599)
In short: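 HCT-116 p53-bla cells (4000/well) plated 5 h, dosed with compound (217-fold DMSO dilution) for 16 h at 37 C; CCF4-AM substrate 2 h at room temperature. Activity is the 460/530 nm emission ratio (405 nm excitation), fitted in gain-of-signal direction versus DMSO.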

[12] = TOX21_p53_BLA_p5_viability: Viability Assessment in the Tox21 HCT-116 p53 Agonism Beta-lactamase Assay, Phase 5 (AID 2283600)
In short: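 Workflow: seed 4000 cells per well, wait 5 h, add compounds (DMSO, 217-fold dilution), incubate 16 h, load CCF4-AM 2 h, add CellTiter-Glo, read luminescence after 30 min.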

[13] = target: Cellular tumor antigen p53 (Homo sapiens) (UniProt P04637); test: TOX21_p53_BLA_p4_ratio: Tox21 HCT-116 p53 Agonism Beta-lactamase Assay, Ratio, Phase 4 (AID 2283601)
In short: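 HCT-116 p53 beta-lactamase reporter cells (4000/well) preincubated 5 h, then compound (217-fold dilution of DMSO stock) for 16 h at 37C. CCF4-AM substrate added 2 h at room temperature; 460/530 nm emission ratio fitted upward versus DMSO.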

[14] = Tanguay_ZF_120hpf_MORT_legacy: (Legacy) Oregon State University Tanguay Lab 120 Hour Post-fertilization zebrafish Assay for Mortality (AID 2283633)
In short: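 5D WT zebrafish, chorion removed 4 hpf; 1 embryo/well from 6 hpf; static exposure to 120 hpf, 28C, dark, sealed. Final DMSO 0.64%. Readout: binary mortality, brightfield, 24 + 120 hpf; DMSO as negative control.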

[15] = Tanguay_ZF_120hpf_YSE_legacy: (Legacy) Oregon State University Tanguay Lab 120 Hour Post-fertilization zebrafish Assay for Yolk Sac Edema (AID 2283634);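 on AC50: actives raise the incidence of yolk sac edema above the DMSO baseline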
In short: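 Dechorionate (pronase, 4 hpf) → place one 6 hpf embryo per well → static compound exposure, sealed and foil-covered, 28C, to 120 hpf → record yolk sac edema as present or absent. Final DMSO 0.64%.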

[16] = Tanguay_ZF_120hpf_AXIS_legacy: (Legacy) Oregon State University Tanguay Lab 120 Hour Post-fertilization zebrafish Assay for Body Axis Malformation (AID 2283635);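 on AC50: potency for an increased fraction of larvae scored with body axis malformation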
In short: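 Chorion is removed with pronase at 4 hpf, then single 6 hpf embryos are dosed (final DMSO 0.64%) and held statically at 28C in sealed, foil-covered plates. At 120 hpf body axis malformation is recorded as present or absent.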

[17] = TOX21_p53_BLA_p3_viability: Viability Assessment in the Tox21 HCT-116 p53 Agonism Beta-lactamase Assay, Phase 3 (AID 2283593);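 further: cells exposed to compound for 16 h before reading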
In short: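 HCT116 cells, 4000/well, dosed 5 h after plating by pin transfer (217-fold dilution from DMSO stock) and incubated 16 h at 37C, 5% CO2. Viability read as ATP luminescence with CellTiter-Glo after 30 min at room temperature.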

[18] = Tanguay_ZF_120hpf_EYE_legacy: (Legacy) Oregon State University Tanguay Lab 120 Hour Post-fertilization zebrafish Assay for Eye Malformation (AID 2283636);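 further: binary presence or absence of eye malformation scored by brightfield in 120 hpf larvae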
In short: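 5D wild-type embryos, pronase-dechorionated at 4 hpf; static exposure 6–120 hpf, 28C, dark; DMSO 0.64% final; 5uM trimethyltin chloride positive control. Binary eye-defect scoring at 120 hpf; dead embryos not scored.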

[19] = read-out: UDP glucuronosyltransferase (UGT1A1), UGT1A1 (gene 54658); test: LTEA_HepaRG_UGT1A1: Life Technologies and Expression Analysis (LTEA) Assay for UDP glucuronosyltransferase (UGT1A1) using HepaRG (AID 2283538; active means hit-call score of the fitted dose curve at least 0.9, where 1 is the maximum; inactive means score below 0.9); settings: mRNA level, 48 h; actives raise or lower the signal
In short: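 Cells are plated, cultured 48 h, switched to serum-free induction medium, then dosed 48 h at eight concentrations (max 100 uM, 0.5% DMSO). RNA is isolated and UGT1A1 expression measured by qRT-PCR; changes versus DMSO are fitted in both directions.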

Measured: AC50

CCCSP(=O)(OCC)Oc1ccc(Br)cc1Cl (stereo unspecified)
not listed: [17] | [18] | [19]
inactive: all other assays above

CNc1cnn(-c2cccc(C(F)(F)F)c2)c(=O)c1Cl
not listed: [7] | [10] | [12] | [13] | [19]
inactive: all other assays above

CN(C)[C@@H]1C(=O)C(C(N)=O)=C(O)[C@@]2(O)C(=O)C3=C(O)c4c(O)cccc4[C@@](C)(O)[C@H]3[C@H](O)[C@@H]12
inactive: TIMP1, TIMP1 (gene 7076) | [1] | [2] | [4] | [5] | [6] | [14] | [15] | [16] | [18]

COP(=O)(OC)OC(Br)C(Cl)(Cl)Br (stereo unspecified)
inactive: TIMP1, TIMP1 (gene 7076) | [1] | [2] | [19] | [4] | [6] | [14] | [15] | [16] | [18]

COc1ccc(C(=CC(=O)N2CCOCC2)c2ccc(Cl)cc2)cc1OC
active: [2] 63.8 µM | [15] 48.3 µM | [16] 9.11 µM | [18] 16.4 µM
not listed: [8] | [11] | [17] | [19]
inactive: all other assays above

CCOP(=O)(OCC)Oc1cc(C)nc(C(C)C)n1
not listed: [7] | [10] | [13] | [19]
inactive: all other assays above

C#CCC1=C(C)C(OC(=O)C2C(C=C(C)C)C2(C)C)CC1=O (stereo unspecified)
active: [2] 88.9 µM | [7] 45.8 µM | [8] 86.7 µM
not listed: [16] | [19]
inactive: all other assays above

Nc1c(Cl)cc([N+](=O)[O-])cc1Cl
inactive: [5] | [6]
active: TIMP1, TIMP1 (gene 7076) 74 µM | [1] 74.1 µM | [2] 42.3 µM | [4] 78.1 µM | [15] 33 µM | [16] 40.4 µM | [18] 9.62 µM
